# The source made the active and inactive calls.
# What was measured:
# [1] = small molecules captured by biotinylated probe aFSTL3 – biochemical, small-molecule microarray, fluorescence 635/667, stem cell growth factor project, primary screen (AID 1064); conditions: higher = more signal;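 also: measures binding of the biotinylated anti-FSTL3 antibody to printed compounds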
# [2] = binders from COS7 lysate, DM2A8 probe, primary screen, torsin A project, cell lysate, small-molecule microarray, fluorescence 635/667 (AID 1065); conditions: higher = more signal, COS7 lysate expressing mutant human TOR1A
# [3] = small molecules captured by biotinylated probe aFGF2 – biochemical, small-molecule microarray, fluorescence 635/667, stem cell growth factor project, primary screen (AID 1067); conditions: higher = more signal;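 also: measures binding of biotinylated aFGF2 protein to printed compounds on slides; z-score merges feature fluorescence and signal-to-noise across triplicate slides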
# [4] = small molecules captured by biotinylated probe aFGF10 – biochemical, small-molecule microarray, fluorescence 635/667, stem cell growth factor project, primary screen (AID 1071); conditions: higher = more signal;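 also: score merges 667 nm spot intensity and signal to noise from triplicate slides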
# [5] = target: Neurogenic locus notch homolog protein 2 (Homo sapiens) (UniProt Q04721); experiment: small molecules binding Notch2 protein – biochemical, small-molecule microarray, 635 nm fluorescence, stem cell growth factors, primary screen (AID 1073); conditions: higher = more signal
# [6] = target: Pro-neuregulin-1, membrane-bound isoform (Homo sapiens) (UniProt Q02297); experiment: small molecules binding neuregulin-1 protein – biochemical, small-molecule microarray, fluorescence 635/667, psychiatric disease protein project, primary screen (AID 1075); conditions: NRG1 binding, 635 nm fluorescence, higher = more signal;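 also: score combines 667 nm spot fluorescence with signal to noise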
# [7] = tested on: Neuregulin-1 EGF-like domain; experiment: small molecules binding NRG1 EGF domain – biochemical, small-molecule microarray, 635 nm fluorescence, primary screen (AID 1081); conditions: higher = more signal;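 also: binding of the protein to compounds printed on small-molecule microarray slides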
# [8] = FRG1 expression reporter modulators in myotubes – cell-based, C2C12 myotubes, firefly/Renilla luciferase, luminescence, FRG1 inhibition for FSHD, primary screen (AID 1084); conditions: FRG1 promoter luciferase, higher = more signal, called active from +8 up or from −8 down
# [9] = small molecules captured by biotinylated probe aFST – biochemical, small-molecule microarray, fluorescence 635/667, stem cell growth factor project, primary screen (AID 1086); conditions: higher = more signal;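 also: score merges 667 nm fluorescence with signal-to-noise of each printed compound spot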
# [10] = binders of probe aHhip on microarray, primary screen, stem cell growth factor project, biochemical, small-molecule microarray, fluorescence 635/667 (AID 1087); conditions: higher = more signal;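 also: score merges spot fluorescence at 667nm with spot signal to noise ratio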
# [11] = tested on: PRMT1 (protein arginine N-methyltransferase 1); experiment: small molecules binding arginine methyltransferase PRMT1 – biochemical, small-molecule microarray, 635 nm fluorescence, primary screen (AID 1088); conditions: higher = more signal;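 also: binding of Prmt1 protein to compounds spotted on small-molecule microarray slides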
# [12] = growth effects on S. cerevisiae YJM789 – YJM789 clinical isolate, OD600, 24 h, basal, primary screen (AID 1089); conditions: higher = more signal, called active from +8 up or from −8 down;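 also: growth of clinical yeast isolate S. cerevisiae YJM 789 seeded 1000 cells per well; test concentration not given here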
# [13] = S. pombe growth modifiers, basal conditions – strain 972, OD600, 24 h, no modulator, primary screen (AID 1090);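 also: basal condition with compound alone and no growth modifier present; test concentration not given here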; conditions: S. pombe 972 growth, higher = more signal, called active from +8 up or from −8 down
# [14] = budding yeast growth modifiers under rapamycin – strain BY4716, OD600, 96 h, primary screen (AID 1091); also: test concentration not given here; conditions: S. cerevisiae BY4716 + rapamycin, higher = more signal, called active from +8 up or from −8 down
# [15] = target: Torsin-1A-interacting protein 2 (Homo sapiens) (UniProt Q8NFQ8); experiment: small molecules binding lysate-expressed LULL1 – cell lysate, human LULL1 lysate, 635/667 nm fluorescence, primary screen (AID 1092); conditions: small-molecule microarray, hLULL1 lysate binding, 635 nm fluorescence; higher = more signal;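 also: probe is lysate of COS7 cells overexpressing human LULL1; score merges per-feature 667 nm fluorescence with signal-to-noise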
# [16] = optical density change of DRC41 E. coli – strain DRC41, OD650, 24 h, E. coli filamentation project, primary screen (AID 1093);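 also: MC1000 strain lacking acrAB efflux and sulA so SOS filamentation is blocked; test concentration not given here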; conditions: E. coli DRC41 growth, higher = more signal, called active from +8 up or from −8 down
# [17] = probe aLefty2 binding to arrayed compounds – biochemical, biotinylated probe, 635/667 nm fluorescence, primary screen (AID 1094); conditions: small-molecule microarray, higher = more signal;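 also: score merges spot fluorescence near 667 nm with spot signal-to-noise ratio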
# [18] = tested on: Noggin (protein binding on small-molecule microarray); experiment: small molecules binding Noggin protein – biochemical, 635/667 nm fluorescence, primary screen (AID 1095); conditions: 635 nm fluorescence, higher = more signal;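 also: score merges 667 nm feature fluorescence with signal to noise over triplicate slides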
# [19] = target: Neurogenic locus notch homolog protein 3 (Homo sapiens) (UniProt Q9UM47); experiment: small molecules binding NOTCH3 protein – biochemical, 635/667 nm fluorescence, primary screen (AID 1096); conditions: small-molecule microarray, 635 nm fluorescence, higher = more signal
# [20] = probe aEGFR binding to arrayed compounds – biochemical, biotinylated probe, 635/667 nm fluorescence, primary screen (AID 1097); conditions: small-molecule microarray, higher = more signal;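 also: probe is a biotinylated anti-EGFR antibody binding compounds printed on slides; score combines fluorescence near 667 nm and signal to noise of each spot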
# Neurogenic locus notch homolog protein 2 (Homo sapiens), sequence (Q04721 whole entry, looked up, canonical isoform): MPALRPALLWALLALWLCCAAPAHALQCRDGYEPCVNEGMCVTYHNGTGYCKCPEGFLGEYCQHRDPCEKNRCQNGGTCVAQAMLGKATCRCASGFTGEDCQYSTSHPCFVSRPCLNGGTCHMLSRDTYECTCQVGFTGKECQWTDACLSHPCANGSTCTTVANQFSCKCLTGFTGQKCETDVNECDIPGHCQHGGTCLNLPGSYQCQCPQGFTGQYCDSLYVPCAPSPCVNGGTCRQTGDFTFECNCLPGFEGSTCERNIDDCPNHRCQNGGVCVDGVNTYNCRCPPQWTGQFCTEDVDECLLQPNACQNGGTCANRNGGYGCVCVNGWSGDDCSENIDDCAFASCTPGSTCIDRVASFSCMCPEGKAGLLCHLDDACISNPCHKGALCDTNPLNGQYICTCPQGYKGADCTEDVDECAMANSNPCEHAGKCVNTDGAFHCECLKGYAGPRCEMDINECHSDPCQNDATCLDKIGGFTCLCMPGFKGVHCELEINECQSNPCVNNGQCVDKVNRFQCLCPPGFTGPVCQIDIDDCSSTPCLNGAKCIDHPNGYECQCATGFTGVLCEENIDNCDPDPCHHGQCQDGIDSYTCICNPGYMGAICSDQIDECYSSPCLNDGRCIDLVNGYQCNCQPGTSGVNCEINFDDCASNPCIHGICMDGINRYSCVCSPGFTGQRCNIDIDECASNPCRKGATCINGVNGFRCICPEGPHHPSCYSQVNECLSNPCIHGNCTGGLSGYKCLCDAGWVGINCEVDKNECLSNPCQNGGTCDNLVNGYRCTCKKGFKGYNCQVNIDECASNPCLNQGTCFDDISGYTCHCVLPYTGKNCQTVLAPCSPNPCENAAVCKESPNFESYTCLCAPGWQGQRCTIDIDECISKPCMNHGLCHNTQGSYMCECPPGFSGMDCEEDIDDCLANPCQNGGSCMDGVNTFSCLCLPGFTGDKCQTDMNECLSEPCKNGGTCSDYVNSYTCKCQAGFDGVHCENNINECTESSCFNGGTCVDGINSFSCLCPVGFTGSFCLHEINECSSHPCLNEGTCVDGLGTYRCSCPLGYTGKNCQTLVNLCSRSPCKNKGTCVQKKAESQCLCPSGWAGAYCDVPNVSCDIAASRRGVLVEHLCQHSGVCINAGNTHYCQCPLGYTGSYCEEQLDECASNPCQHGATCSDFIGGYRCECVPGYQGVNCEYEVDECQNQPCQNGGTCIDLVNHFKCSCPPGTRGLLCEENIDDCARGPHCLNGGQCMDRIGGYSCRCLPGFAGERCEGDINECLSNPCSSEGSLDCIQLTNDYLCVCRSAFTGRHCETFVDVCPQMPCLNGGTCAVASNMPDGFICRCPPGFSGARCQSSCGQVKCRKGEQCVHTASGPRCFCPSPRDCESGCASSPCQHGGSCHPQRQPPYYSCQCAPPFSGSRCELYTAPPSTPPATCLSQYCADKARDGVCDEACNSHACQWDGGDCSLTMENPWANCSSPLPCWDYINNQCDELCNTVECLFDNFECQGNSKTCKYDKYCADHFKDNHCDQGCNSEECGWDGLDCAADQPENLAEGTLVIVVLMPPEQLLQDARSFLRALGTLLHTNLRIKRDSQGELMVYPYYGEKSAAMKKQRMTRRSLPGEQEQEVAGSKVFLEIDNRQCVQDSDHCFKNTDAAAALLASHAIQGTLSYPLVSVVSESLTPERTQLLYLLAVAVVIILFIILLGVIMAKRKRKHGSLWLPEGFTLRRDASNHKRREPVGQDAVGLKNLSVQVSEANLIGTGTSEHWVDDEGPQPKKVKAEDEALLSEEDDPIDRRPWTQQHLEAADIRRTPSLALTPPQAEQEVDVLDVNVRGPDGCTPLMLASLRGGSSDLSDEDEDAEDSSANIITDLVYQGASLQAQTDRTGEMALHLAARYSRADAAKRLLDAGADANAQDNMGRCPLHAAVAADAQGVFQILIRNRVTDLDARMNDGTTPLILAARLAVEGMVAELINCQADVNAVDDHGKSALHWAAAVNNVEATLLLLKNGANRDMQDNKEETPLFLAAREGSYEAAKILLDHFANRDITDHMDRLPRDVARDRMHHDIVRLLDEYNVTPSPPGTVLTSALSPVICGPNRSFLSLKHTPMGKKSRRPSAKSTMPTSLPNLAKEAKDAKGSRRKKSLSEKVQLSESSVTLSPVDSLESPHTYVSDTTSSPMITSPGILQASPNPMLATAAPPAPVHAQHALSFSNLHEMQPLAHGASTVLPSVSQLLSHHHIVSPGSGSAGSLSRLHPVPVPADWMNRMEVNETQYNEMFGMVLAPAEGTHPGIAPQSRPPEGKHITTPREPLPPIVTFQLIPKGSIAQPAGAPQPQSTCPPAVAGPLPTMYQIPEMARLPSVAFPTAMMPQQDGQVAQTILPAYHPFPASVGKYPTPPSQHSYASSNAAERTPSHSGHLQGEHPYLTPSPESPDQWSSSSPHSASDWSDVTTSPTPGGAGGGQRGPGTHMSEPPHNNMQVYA
# Pro-neuregulin-1, membrane-bound isoform (Homo sapiens), sequence (Q02297 whole entry, looked up, the tested form may be a part, canonical isoform): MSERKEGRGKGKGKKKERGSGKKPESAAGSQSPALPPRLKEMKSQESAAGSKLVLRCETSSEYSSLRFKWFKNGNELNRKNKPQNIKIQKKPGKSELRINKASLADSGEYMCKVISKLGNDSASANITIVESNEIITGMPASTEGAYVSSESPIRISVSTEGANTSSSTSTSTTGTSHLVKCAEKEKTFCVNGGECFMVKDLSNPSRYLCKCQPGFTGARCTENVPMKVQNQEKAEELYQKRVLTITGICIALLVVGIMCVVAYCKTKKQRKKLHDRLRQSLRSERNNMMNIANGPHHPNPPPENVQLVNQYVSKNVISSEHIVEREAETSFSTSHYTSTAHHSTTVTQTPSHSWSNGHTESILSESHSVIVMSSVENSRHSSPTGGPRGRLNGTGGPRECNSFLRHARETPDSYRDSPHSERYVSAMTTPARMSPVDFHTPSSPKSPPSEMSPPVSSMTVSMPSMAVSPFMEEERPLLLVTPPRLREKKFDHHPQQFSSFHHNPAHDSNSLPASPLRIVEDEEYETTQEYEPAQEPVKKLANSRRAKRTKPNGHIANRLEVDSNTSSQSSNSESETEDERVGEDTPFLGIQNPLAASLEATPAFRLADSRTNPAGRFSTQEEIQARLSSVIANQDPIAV
# Torsin-1A-interacting protein 2 (Homo sapiens), sequence (Q8NFQ8 whole entry, looked up): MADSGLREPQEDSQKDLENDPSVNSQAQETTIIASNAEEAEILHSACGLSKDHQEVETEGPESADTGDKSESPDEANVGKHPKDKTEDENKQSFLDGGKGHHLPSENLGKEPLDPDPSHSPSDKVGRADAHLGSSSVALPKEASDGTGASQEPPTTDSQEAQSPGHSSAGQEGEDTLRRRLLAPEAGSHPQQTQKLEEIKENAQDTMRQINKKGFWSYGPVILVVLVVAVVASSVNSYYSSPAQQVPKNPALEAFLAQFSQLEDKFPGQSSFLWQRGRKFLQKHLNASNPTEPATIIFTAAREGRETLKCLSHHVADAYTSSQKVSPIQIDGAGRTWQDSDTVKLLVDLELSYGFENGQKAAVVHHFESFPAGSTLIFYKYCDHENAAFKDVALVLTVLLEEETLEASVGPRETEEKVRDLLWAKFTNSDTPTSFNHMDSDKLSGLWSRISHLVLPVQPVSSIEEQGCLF
SMILES,composite z-score [1],composite z-score [2],composite z-score [3],composite z-score [4],composite z-score [5],composite z-score [6],composite z-score [7],z-score [8],composite z-score [9],composite z-score [10],composite z-score [11],z-score [12],z-score [13],z-score [14],composite z-score [15],z-score [16],composite z-score [17],composite z-score [18],composite z-score [19],composite z-score [20]
O=C1C2C=CC(C(O)c3ccc(-c4ccccc4)s3)N(n3cnnc3)C2C(=O)N1Cc1ccccc1 (stereo not given),0.0626,-0.0982,-0.083,-0.0152,0.207,0.802,1.04,0.545 (inactive),0.415,-0.0645,0.147,-0.466 (inactive),-11.7 (active),-0.0238 (inactive),1.77,-0.485 (inactive),-0.0823,-0.0489,0.225,-0.0716
O=C1O[C@H](c2ccccc2)[C@H](c2ccccc2)N2[C@H]1[C@@H](C(=O)Nc1nc3ccccc3s1)[C@]1(C(=O)Nc3ccccc31)[C@H]2c1ccc(O)cc1,-0.423,0.108,-0.0516,0.405,1.13,1.43,1.25,0.678 (inactive),0.521,-0.149,1.55,0.474 (inactive),-0.0898 (inactive),0.677 (inactive),2.74,0.071 (inactive),-0.23,1.24,1.15,-0.0644
COc1ccc([Si](C)(C)[C@H]2[C@H](CC(=O)N(CCO)Cc3ccccc3)O[C@@]3(C(=O)N(Cc4cccc(N5CCC5=O)c4)c4ccccc43)[C@@H]2C)cc1,0.0204,0.906,-0.131,0.55,0.629,1.18,1.07,-1.55 (inactive),-0.194,-0.13,1.39,-0.763 (inactive),-0.509 (inactive),1.16 (inactive),1.64,2.57 (inactive),-0.0188,0.847,0.976,-0.0334
O=C1OCCC/C=C\[C@H]2OC34C=CCN(Cn5nnc6ccccc65)C(=O)[C@H]3N(CCCCCO)C(=O)[C@@H]4C12 (stereo not given in full),0.0227,-0.126,-0.145,-0.821,-0.919,0.865,0.443,0.406 (inactive),-0.666,-0.206,-1.29,-0.401 (inactive),-0.745 (inactive),-1.83 (inactive),1.04,0.498 (inactive),-0.114,-0.808,-0.0037,-0.174
C=CC[C@@]1(C(=O)N2CCOCC2)N=C(c2ccc(OCCCO)cc2)O[C@@H]1c1ccccc1N=[N+]=[N-],0.529,0.985,-0.0073,0.853,1.53,1.44,1.19,-0.469 (inactive),0.993,0.21,1.54,-1.27 (inactive),-1.02 (inactive),0.811 (inactive),3.41,0.639 (inactive),0.362,0.998,1.13,0.353
COCCOC(=O)N1C(=O)[C@@]2(c3cc(C#CCNC(N)=O)ccc31)[C@H](c1ccc(O)cc1)N1[C@H](c3ccccc3)[C@H](c3ccccc3)OC(=O)[C@H]1[C@@H]2C(=O)NC[C@H](O)c1ccccc1,0.134,1.16,0.109,0.846,1.01,0.743,0.866,-0.463 (inactive),1.55,0.127,1.55,0.71 (inactive),1.2 (inactive),0.611 (inactive),1.62,-0.675 (inactive),0.434,0.664,1.06,0.0586
CCOC(=O)C1=CC[C@@H](c2ccccc2)N(S(=O)(=O)c2ccc(C)cc2)[C@H]1C(=O)OCC,0.138,-0.0127,0.338,0.641,1.25,-0.196,1.03,-2.4 (inactive),0.603,-0.108,0.334,0.19 (inactive),0.572 (inactive),1.94 (inactive),1.14,0.157 (inactive),0.415,0.0818,0.0539,0.202
CCOC(=O)C[C@H]1[C@H](OC(=O)Cc2ccc3c(c2)OCO3)[C@@H](NC(=O)c2ccc(-c3ccccc3)cc2)c2cc(OCCCO)ccc2N1C(=O)c1ccccc1,-0.386,-0.0093,-0.0144,0.585,0.537,0.371,0.797,-3.42 (inactive),0.239,-0.374,0.869,0.22 (inactive),-0.661 (inactive),0.712 (inactive),1.81,1.96 (inactive),-0.137,0.267,0.643,0.0027
CCCCCCCCCCC(O)C1C=CC2C(=O)N(Cc3ccccc3)C(=O)C2N1n1cnnc1 (stereo not given),0.794,0.0622,0.279,0.137,0.53,0.919,0.843,1.91 (inactive),1.08,0.582,1.14,0.187 (inactive),-0.25 (inactive),-0.976 (inactive),2.75,-1.45 (inactive),0.326,-0.331,0.55,0.0773
O=C1O[C@@H](c2ccccc2)[C@@H](c2ccccc2)N2[C@@H](c3ccc(O)cc3)[C@]3(C(=O)Nc4ccc(C#CC5=CCCCC5)cc43)[C@@H](C(=O)O)[C@H]12,0.638,1.56,-0.0908,0.725,0.798,1.2,1.14,-0.611 (inactive),0.437,0.0274,1.53,-2.6 (inactive),-3.2 (inactive),-2.21 (inactive),2.86,3.68 (inactive),0.246,0.878,0.925,-0.0315

# Reference: PubChem BioAssay
